# PubChem BioAssay
# Where “and” joins values, the source holds several entries; their conditions need not be identical. Equal values may be shown once. Records with an inconclusive call do not appear. Calls of active or inactive are those of the source.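 The calls were made as follows, unless noted: active = normalized viability below 100% at a tested concentration; inactive = the rest.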
# Key:
# [1] = viability loss in pontine glioma line – cell-based, SU-DIPG-XVII, MIPE5.0, CellTiter-Glo, qHTS, dose response (AID 1347060; cut-off not given, nearly all actives have AC50 up to about 26 µM;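 also: cells exposed to compound for 48 hours before viability readout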); details: CellTiter-Glo ATP luminescence
# [2] = viability loss in pontine glioma line – cell-based, JHH-DIPG-1, MIPE4.0, CellTiter-Glo, qHTS, dose response (AID 1347062; cut-off not given, nearly all actives have AC50 up to about 27 µM;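 also: cells exposed to compound for two days before readout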); details: JHH-DIPG-1 viability, CellTiter-Glo ATP luminescence
# [3] = viability loss in pontine glioma line – cell-based, SU-DIPG-IV, MIPE4.0, CellTiter-Glo, qHTS, dose response (AID 1347063; cut-off not given, nearly all actives have AC50 up to about 30 µM;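 also: compound exposure lasted 48 hours before the viability readout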); details: CellTiter-Glo ATP luminescence
# [4] = viability loss in pontine glioma line – cell-based, SU-DIPG-XIII, MIPE5.0, CellTiter-Glo, qHTS, dose response (AID 1347064; cut-off not given, nearly all actives have AC50 up to about 23 µM;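 also: cells exposed to compound for 48 hours before the viability read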); details: CellTiter-Glo ATP luminescence
# [5] = viability loss in pontine glioma line – cell-based, SU-DIPG-XXV, MIPE5.0, CellTiter-Glo, qHTS, dose response (AID 1347065; cut-off not given, nearly all actives have AC50 up to about 26 µM;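 also: cells exposed to compound for 48 hours before ATP readout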); details: CellTiter-Glo ATP luminescence
# [6] = JHH-DIPG-1 glioma cell viability, MIPE5.0 library, CellTiter-Glo luminescence, qHTS (AID 1347067; cut-off not given, nearly all actives have AC50 up to about 26 µM;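 also: cells exposed to compound for 48 hours before readout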); details: JHH-DIPG-1 glioma viability, CellTiter-Glo ATP luminescence
# [7] = growth inhibition of DIPG cells – cell-based, MIPE5.0 library, qHTS (AID 1347068; cut-off not given, nearly all actives have IC50 up to about 30 µM;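 also: cells exposed to compound for 48 hours before viability readout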); details: SU-DIPG-XXV viability
# [8] = viability loss with induced miR-34 in A549 – imaging, A549 dox-inducible miR-34, nuclei and caspase counts, primary screen (AID 1347080;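 active = compounds whose cell count with miR-34 switched on is under 0.7 times the count with it off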); details: A549 miR-34 inducible, Hoechst nuclei count, 48 h
# [9] = compounds altering HSF1 focus formation in cells – imaging, Selleck Cancer Library (AID 1347162; in the data active = plate-normalised HSF1 focus index below about 0.46); details: human cells, HSF1 nuclear foci imaging, at 10 µM; SSMD: measured here: HSF1 foci SSMD mean; cell count: measured here: cell number; plate-normalised HSF1 focus index: stronger effect = lower value
# [10] = MELAS cybrid and Rieske KO viability enhancers – cell-based, MELAS cybrids, Rieske KO mouse fibroblasts, CellTiter-Glo, primary screen (AID 1508586;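 active = mean z-score across replicates of 1.96 or higher in either the MELAS or the Rieske mutant cell line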;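 also: z relative to plate mean and SD of compound and empty wells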); details: low glucose
# [11] = drug combination growth inhibition, ovarian cancer – cell-based, oncology-focused library, rucaparib conditional, profiling panel (AID 1508598); details: patient-derived ovarian cancer cells, CellTiter-Glo viability, 144 h, stronger effect = lower value
# [12] = growth inhibition, single agent or in combination, cell-based, chromothripsis tumors, cisplatin or BGB combos (AID 1671449; in the data active = inhibition above about 80%;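 also: cells exposed for 96 hours; 0% = vehicle DMSO and 100% = killing by high DMSO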); details: LFS_MB_P medulloblastoma cells
# [13] = growth inhibition, single agent and combos, cell-based, chromothripsis tumors, cisplatin or BGB combos (AID 1671450; in the data active = inhibition above about 80%;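 also: cells exposed to compound for four days; 0% = vehicle DMSO and 100% = cell killing by high DMSO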); details: HDN33 neuroblastoma cells, stronger effect = higher value
# [14] = growth inhibition, single agents and combos, ICB984, cell-based, cisplatin or BGB combos, synergistic combos for chromothripsis tumors (AID 1671451; call rule not given here;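 also: cells exposed for 96 hours before readout; 0% = vehicle DMSO and 100% = killing by high DMSO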); details: ICB984 medulloblastoma cells, drug combinations, stronger effect = higher value
# [15] = growth inhibition, single agents and combos, HTB85, cell-based, BGB or cisplatin IC20 combos, synergistic combos for chromothripsis tumors (AID 1671453; in the data active = inhibition above about 80%;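 also: cells exposed for 96 hours before readout; 0% = vehicle DMSO and 100% = high DMSO killing control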); details: HTB85 osteosarcoma cells, drug combinations, stronger effect = higher value
# [16] = growth inhibition, MDA-MB-436, cell-based, BGB or cisplatin combos, synergistic combos for chromothripsis tumors (AID 1671458; call rule not given here;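 also: cells exposed for 96 hours; 0% = vehicle DMSO and 100% = killing by high DMSO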); details: MDA-MB-436 breast carcinoma growth inhibition, drug combinations, stronger effect = higher value
# [17] = BT084 cell growth, single and combined drugs, ICGC_MB145, cisplatin and BGB IC40 combos (AID 1671461; in the data active = inhibition above about 80%;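 also: cells exposed to drugs for 96 hours; 0% = vehicle DMSO and 100% = high DMSO full killing control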); details: BT084 medulloblastoma cells, drug combinations, stronger effect = higher value
# [18] = RCMB18 cell growth, single agent and combined, cisplatin and BGB IC40 combos (AID 1671462; in the data active = inhibition above about 80%;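 also: cells exposed to compound for four days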); details: RCMB18 medulloblastoma cells, stronger effect = higher value
# [19] = stronger effect = lower value, cell number ratio, induced over uninduced
# [20] = measured here: relative caspase fold change +Dox/-Dox
# [21] = measured here: total cells with miR-34 induction, stronger effect = lower value
# [22] = measured here: total cells without miR-34 induction
# [23] = MELAS cybrid survival, CellTiter-Glo 48 h, stronger effect = higher value
# [24] = Rieske KO mouse fibroblast survival, CellTiter-Glo 72 h
structure (smiles),measurement,setting,value
c1ccc2c(CCNc3ccc(Nc4ccncc4)cc3)c[nH]c2c1,AC50,[1],18.6 µM (active)
same,AC50,[2],18.7 µM (active)
same,AC50,[3],18.7 µM (active)
same,AC50,[4],20.9 µM (active)
same,AC50,[5],26.3 µM (active)
same,AC50,[6],23.5 µM (active)
same,IC50,[7],5.9 µM (active)
same,fold change,[8]; [19],1.02 (inactive)
same,fold change,[8]; [20],1.37
same,cell count,[8]; [21],2540
same,cell count,[8]; [22],2490
same,SSMD,[9],-0.197
same,cell count,[9],6510
same,plate-normalised HSF1 focus index,[9],0.99 (inactive)
same,z-score,[10]; [23],-0.455 (inactive)
same,z-score,[10]; [24],-0.307
same,viability,"[11]; at 0.000305 µM, OCI-C5x cells, with rucaparib 10 µM, 100% = cells with rucaparib alone",116% (inactive)
same,viability,"[11]; at 0.000305 µM, OCI-C5x cells, without rucaparib",111% (inactive)
same,viability,"[11]; at 0.000305 µM, OCI-P5x cells, with rucaparib 20 µM, 100% = cells with rucaparib alone",114% (inactive)
same,viability,"[11]; at 0.000305 µM, OCI-P5x cells, without rucaparib",116% (inactive)
same,viability,"[11]; at 0.00122 µM, OCI-C5x cells, with rucaparib 10 µM, 100% = cells with rucaparib alone",116% (inactive)
same,viability,"[11]; at 0.00122 µM, OCI-C5x cells, without rucaparib",111% (inactive)
same,viability,"[11]; at 0.00122 µM, OCI-P5x cells, with rucaparib 20 µM, 100% = cells with rucaparib alone",117% (inactive)
same,viability,"[11]; at 0.00122 µM, OCI-P5x cells, without rucaparib",121% (inactive)
same,viability,"[11]; at 0.00488 µM, OCI-C5x cells, with rucaparib 10 µM, 100% = cells with rucaparib alone",116% (inactive)
same,viability,"[11]; at 0.00488 µM, OCI-C5x cells, without rucaparib",99.7% (active)
same,viability,"[11]; at 0.00488 µM, OCI-P5x cells, with rucaparib 20 µM, 100% = cells with rucaparib alone",112% (inactive)
same,viability,"[11]; at 0.00488 µM, OCI-P5x cells, without rucaparib",119% (inactive)
same,viability,"[11]; at 0.0195 µM, OCI-C5x cells, with rucaparib 10 µM, 100% = cells with rucaparib alone",111% (inactive)
same,viability,"[11]; at 0.0195 µM, OCI-C5x cells, without rucaparib",105% (inactive)
same,viability,"[11]; at 0.0195 µM, OCI-P5x cells, with rucaparib 20 µM, 100% = cells with rucaparib alone",111% (inactive)
same,viability,"[11]; at 0.0195 µM, OCI-P5x cells, without rucaparib",122% (inactive)
same,viability,"[11]; at 0.0781 µM, OCI-C5x cells, with rucaparib 10 µM, 100% = cells with rucaparib alone",104% (inactive)
same,viability,"[11]; at 0.0781 µM, OCI-C5x cells, without rucaparib",111% (inactive)
same,viability,"[11]; at 0.0781 µM, OCI-P5x cells, with rucaparib 20 µM, 100% = cells with rucaparib alone",112% (inactive)
same,viability,"[11]; at 0.0781 µM, OCI-P5x cells, without rucaparib",122% (inactive)
same,viability,"[11]; at 0.313 µM, OCI-C5x cells, with rucaparib 10 µM, 100% = cells with rucaparib alone",110% (inactive)
same,viability,"[11]; at 0.313 µM, OCI-C5x cells, without rucaparib",101% (inactive)
same,viability,"[11]; at 0.313 µM, OCI-P5x cells, with rucaparib 20 µM, 100% = cells with rucaparib alone",99.7% (active)
same,viability,"[11]; at 0.313 µM, OCI-P5x cells, without rucaparib",110% (inactive)
same,viability,"[11]; at 1.25 µM, OCI-C5x cells, with rucaparib 10 µM, 100% = cells with rucaparib alone",107% (inactive)
same,viability,"[11]; at 1.25 µM, OCI-C5x cells, without rucaparib",107% (inactive)
same,viability,"[11]; at 1.25 µM, OCI-P5x cells, with rucaparib 20 µM, 100% = cells with rucaparib alone",94.3% (active)
same,viability,"[11]; at 1.25 µM, OCI-P5x cells, without rucaparib",104% (inactive)
same,viability,"[11]; at 5 µM, OCI-C5x cells, with rucaparib 10 µM, 100% = cells with rucaparib alone",25.5% (active)
same,viability,"[11]; at 5 µM, OCI-C5x cells, without rucaparib",106% (inactive)
same,viability,"[11]; at 5 µM, OCI-P5x cells, with rucaparib 20 µM, 100% = cells with rucaparib alone",78.5% (active)
same,viability,"[11]; at 5 µM, OCI-P5x cells, without rucaparib",99% (active)
CN(C)c1ccc(C(=O)NCCCCCCC(=O)NO)cc1,AC50,[1],1.48 µM (active)
same,AC50,[2],0.743 µM (active)
same,AC50,[3],1.05 µM (active)
same,AC50,[4],0.934 µM (active)
same,AC50,[5],0.934 µM (active)
same,AC50,[6],1.18 µM (active)
same,fold change,[8]; [19],0.925 (inactive) and 1.16 (inactive)
same,fold change,[8]; [20],1.2 and 1.01
same,cell count,[8]; [21],3030 and 2210
same,cell count,[8]; [22],3270 and 1910
same,z-score,[10]; [23],1.18 (inactive)
same,z-score,[10]; [24],0.973
same,inhibition,"[12]; at 0.5 µM, stronger effect = higher value",-18.1% (inactive)
same,inhibition,"[12]; measured here: combination with BGB IC20, at 0.005 µM",-25.6%
same,inhibition,"[12]; measured here: combination with BGB IC40, at 0.005 µM",-22.1%
same,inhibition,"[12]; measured here: combination with BGB IC40, at 0.05 µM",-25.8%
same,inhibition,"[12]; measured here: combination with cisplatin, at 0.5 µM, stronger effect = higher value",-23.5%
same,inhibition,"[12]; measured here: combination with cisplatin, at 5 µM, stronger effect = higher value",107%
same,inhibition,"[13]; BGB combo, at 5 µM",97.7%
same,inhibition,[13]; at 0.5 µM,36.1% (inactive)
same,inhibition,"[13]; cisplatin combo, at 5 µM",99.4%
same,inhibition,"[13]; measured here: with BGB IC20 combination, at 0.5 µM",24.9%
same,inhibition,"[13]; measured here: with cisplatin IC20 combination, at 0.5 µM",50.9%
same,inhibition,"[13]; single agent, at 5 µM",99.1%
same,inhibition,"[14]; BGB IC20 combo, at 0.005 µM",6.17%
same,inhibition,"[14]; BGB IC40 combo, at 0.005 µM",7.19%
same,inhibition,"[14]; BGB IC40 combo, at 0.05 µM",87.6%
same,inhibition,[14]; at 0.5 µM,-20.5% (inactive)
same,inhibition,"[14]; cisplatin combo, at 0.05 µM",87.3%
same,inhibition,"[14]; cisplatin combo, at 0.5 µM",-6.9%
same,inhibition,"[14]; cisplatin combo, at 5 µM",-44.2%
same,inhibition,"[14]; measured here: 5 uM single agent, at 5 µM",-34.3%
same,inhibition,[15]; at 0.5 µM,28.6% (inactive)
same,inhibition,"[15]; measured here: with BGB IC20, at 0.5 µM",18.8%
same,inhibition,"[15]; measured here: with BGB IC20, at 5 µM",95.5%
same,inhibition,"[15]; measured here: with cisplatin IC20, at 0.5 µM",33.4%
same,inhibition,"[15]; measured here: with cisplatin IC20, at 5 µM",99.7%
same,inhibition,"[15]; single agent, at 5 µM",97.7%
same,inhibition,[16]; at 0.5 µM,5.27% (inactive)
same,inhibition,"[16]; measured here: BGB combination, at 0.5 µM",-2.54%
same,inhibition,"[16]; measured here: BGB combination, at 5 µM",46.7%
same,inhibition,"[16]; measured here: cisplatin combination, at 0.5 µM",-2.21%
same,inhibition,"[16]; measured here: cisplatin combination, at 5 µM",47.8%
same,inhibition,[17]; at 0.5 µM,27.2% (inactive)
same,inhibition,"[17]; cisplatin combination, at 0.5 µM",48.8%
same,inhibition,"[17]; cisplatin combination, at 5 µM",101%
same,inhibition,"[17]; measured here: BGB IC40 combination 0.05 uM, at 0.05 µM",2.96%
same,inhibition,"[17]; single agent, at 5 µM",104%
same,inhibition,[18]; at 0.5 µM,31.7% (inactive)
same,inhibition,"[18]; cisplatin combo, at 5 µM",93.3%
same,inhibition,"[18]; measured here: BGB IC40 combination, at 0.05 µM",-8.02%
same,inhibition,"[18]; measured here: combination with cisplatin, at 0.5 µM",62.9%
same,inhibition,"[18]; single agent, at 5 µM",89%
